# From PubChem BioAssay
# Sampled rows, rich in hits. Any-hit rate of the full collection: about 0.65%.
# Y pestis TopoI – inhibitors of Yersinia pestis topoisomerase I; 0.064% of 360,000 active; AID 504884; Y. pestis Topo-I cleavage product accumulation, plate reader; activity, % at 10 µM; in the data active means activity above about 50%, passing the limit was not always enough; inconclusive means no clear call, values can overlap the other calls
# PrP UTR inh – inhibition of PrP 5' UTR reporter expression; cell-based PrP 5' UTR mRNA reporter, plate reader; inhibition, % (concentration not given with the values); 0.35% of 340,000 active; in the data active means inhibition above about 52%; further: 0 = median of the neutral control wells
# Vc quorum ag – inducers of Vibrio cholerae quorum light production without autoinducers; V. cholerae BH1578 lux reporter, luminescence, 6 h; activation, % at 18.7 µM; 0.16% of 350,000 active; AID 588436; in the data active means activation mostly above about 9.7%, no sharp cut-off; inconclusive means no clear call, values can overlap the other calls; inactive means mostly below about 3.7%
# TcdB GH inh – inhibitors of Clostridioides difficile toxin B glycohydrolase | P18177 | TcdB glycohydrolase enzymatic assay, plate reader | inhibition, % at 9.99 µM | 0.24% of 350,000 active | AID 652162; in the data active means inhibition above about 10%
# Target sequence (P18177 whole entry, looked up): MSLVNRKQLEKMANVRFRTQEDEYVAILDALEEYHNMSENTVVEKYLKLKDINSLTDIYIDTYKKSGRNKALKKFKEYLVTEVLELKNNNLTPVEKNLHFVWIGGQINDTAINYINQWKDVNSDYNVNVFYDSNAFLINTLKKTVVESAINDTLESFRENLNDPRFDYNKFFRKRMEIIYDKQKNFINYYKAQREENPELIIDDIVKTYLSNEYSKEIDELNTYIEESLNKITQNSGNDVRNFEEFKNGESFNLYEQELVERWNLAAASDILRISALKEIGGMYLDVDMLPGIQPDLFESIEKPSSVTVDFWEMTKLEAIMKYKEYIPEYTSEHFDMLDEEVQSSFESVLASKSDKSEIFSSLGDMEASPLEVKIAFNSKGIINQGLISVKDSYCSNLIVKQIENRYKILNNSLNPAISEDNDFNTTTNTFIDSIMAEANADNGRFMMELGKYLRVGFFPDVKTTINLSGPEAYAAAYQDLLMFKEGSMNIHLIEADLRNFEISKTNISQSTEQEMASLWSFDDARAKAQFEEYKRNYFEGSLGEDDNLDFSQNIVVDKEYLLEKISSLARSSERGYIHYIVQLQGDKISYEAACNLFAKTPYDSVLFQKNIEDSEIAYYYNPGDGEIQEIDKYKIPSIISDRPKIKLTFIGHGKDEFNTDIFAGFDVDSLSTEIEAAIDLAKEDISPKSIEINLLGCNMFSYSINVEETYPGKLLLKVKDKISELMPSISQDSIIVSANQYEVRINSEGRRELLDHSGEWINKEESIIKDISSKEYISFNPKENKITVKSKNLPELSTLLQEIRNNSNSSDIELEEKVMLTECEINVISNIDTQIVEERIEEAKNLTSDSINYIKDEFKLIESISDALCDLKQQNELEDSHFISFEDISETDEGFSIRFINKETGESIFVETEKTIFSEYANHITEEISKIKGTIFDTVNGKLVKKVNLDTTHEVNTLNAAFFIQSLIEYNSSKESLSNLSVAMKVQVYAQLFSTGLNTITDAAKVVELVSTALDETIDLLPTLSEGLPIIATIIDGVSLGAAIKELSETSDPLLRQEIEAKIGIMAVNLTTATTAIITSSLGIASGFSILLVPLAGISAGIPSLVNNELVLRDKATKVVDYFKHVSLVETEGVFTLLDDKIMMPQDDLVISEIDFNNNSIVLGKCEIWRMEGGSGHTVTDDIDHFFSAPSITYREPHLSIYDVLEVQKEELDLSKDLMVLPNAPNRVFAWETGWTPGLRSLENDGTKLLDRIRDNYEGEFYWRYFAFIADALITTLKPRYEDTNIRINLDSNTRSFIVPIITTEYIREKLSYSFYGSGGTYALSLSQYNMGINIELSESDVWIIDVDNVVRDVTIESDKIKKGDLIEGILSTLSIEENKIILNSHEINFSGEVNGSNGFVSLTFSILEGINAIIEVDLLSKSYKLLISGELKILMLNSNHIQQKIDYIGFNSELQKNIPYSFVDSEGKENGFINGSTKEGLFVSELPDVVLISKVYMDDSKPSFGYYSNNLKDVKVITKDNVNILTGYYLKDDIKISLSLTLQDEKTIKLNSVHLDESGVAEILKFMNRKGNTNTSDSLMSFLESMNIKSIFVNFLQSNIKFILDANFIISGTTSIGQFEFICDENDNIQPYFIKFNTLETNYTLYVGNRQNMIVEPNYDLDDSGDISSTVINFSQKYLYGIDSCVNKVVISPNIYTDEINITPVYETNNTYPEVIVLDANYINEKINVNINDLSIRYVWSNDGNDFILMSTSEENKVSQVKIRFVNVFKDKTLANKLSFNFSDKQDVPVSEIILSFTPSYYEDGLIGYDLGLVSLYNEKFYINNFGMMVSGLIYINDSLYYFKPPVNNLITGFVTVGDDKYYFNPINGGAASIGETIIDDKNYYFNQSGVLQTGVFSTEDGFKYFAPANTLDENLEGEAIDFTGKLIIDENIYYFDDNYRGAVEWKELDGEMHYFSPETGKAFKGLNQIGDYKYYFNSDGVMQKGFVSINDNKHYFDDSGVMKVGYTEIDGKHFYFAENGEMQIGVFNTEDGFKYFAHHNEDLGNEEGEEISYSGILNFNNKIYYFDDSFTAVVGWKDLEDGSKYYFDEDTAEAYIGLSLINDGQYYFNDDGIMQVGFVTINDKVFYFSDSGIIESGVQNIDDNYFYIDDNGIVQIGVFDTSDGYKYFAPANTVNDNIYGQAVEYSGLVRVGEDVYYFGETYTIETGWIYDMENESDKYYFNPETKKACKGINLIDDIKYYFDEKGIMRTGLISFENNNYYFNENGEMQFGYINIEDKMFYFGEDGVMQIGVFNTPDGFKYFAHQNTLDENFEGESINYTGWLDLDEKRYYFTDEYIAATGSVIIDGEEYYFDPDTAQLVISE
# UGM FP inh – blocks M. tuberculosis UGM enzyme; P9WIQ1; purified UGM, fluorescence polarization probe displacement; inhibition, % at 10 µM; 0.06% of 320,000 active; in the data active means inhibition above about 10%, passing the limit was not always enough; inconclusive means no clear call, values can overlap the other calls
# PrP 5UTR single – prion 5' UTR mRNA inhibition, cherry-pick retest | shares compounds with PrP UTR inh | 48% of 1,100 active | AID 504592 | inhibition, % at 2.5 µM | cell-based prion protein 5' UTR reporter, plate reader; in the data active means inhibition above about 54%; inconclusive means no clear call, values can overlap the other calls
# Starred values were filed as active, the others as inactive; i = inactive; ? = inconclusive; / = no result shown.
SMILES,Y pestis TopoI,PrP UTR inh,Vc quorum ag,TcdB GH inh,UGM FP inh,PrP 5UTR single
Cc1cc(C=C2C(=O)c3ccccc3C2=O)c(C)n1-c1ccccc1,3.0,75.4*,-0.3,/,2.2,61.8*
CC(C)c1ccc(OCC(=O)NNC(=O)c2cnccn2)cc1,-1.7,61.7*,-0.5,1.7,-1.1,2.8
CNc1cc(Cl)nc(SC)n1,6.8,-17.4,i,1.2,4.4,/
COc1ccc(COC(=O)C2=C(C)NC(=O)NC2c2ccc(O)c(OC)c2)cc1 (stereo not given),-0.2,-14.7,-1.5,3.0,-1.1,/
COc1ccc(C2NC3=C(CCC3)C3(C#N)C(OC)(OC)N=C(N)C23C#N)cc1 (stereo not given),-8.4,52.7*,-0.6,/,3.0,?
CCOC(=O)C(C)Oc1cccc2c(=O)n(CC(=O)NCc3ccc(F)cc3)ccc12 (stereo not given),4.8,79.4*,-0.2,0.0,-2.1,90.8*
ClCCCc1cn(C[C@H]2CC[C@@H]([C@@H]3CC[C@H](Cn4cc(CCCCl)nn4)O3)O2)nn1,4.2,68.3*,-9.5,1.1,-0.9,-12.7
O=C(C[C@@H]1CC[C@@H]2[C@H](COC[C@@H](O)CN2C(=O)Nc2ccc(Cl)c(Cl)c2)O1)NCc1ccccc1,/,/,/,0.3,/,/
O=C(C[C@@H]1CC[C@H](NC(=O)C2CCC2)[C@@H](CO)O1)NCc1ccncc1,/,/,/,-0.6,/,/
COc1cc(C)c(C(=O)Oc2cc(C)c(C(=O)O)c(O)c2)c(O)c1,-6.3,-14.2,-0.3,-1.5,-1.0,/
O=c1[nH]c(=O)n(C2OC(CO)C(O)C(O)C2O)cc1F (stereo not given),/,/,/,0.6,/,/
O=C(Cc1ccc(NC(=O)C2CCN(C(=O)c3ccccc3)CC2)cc1)Nc1ccc(C(=O)N2CCOCC2)cc1,9.0,-19.1,i,-4.2,/,/
C[C@@H]1CCCCO[C@@H](CN(C)Cc2ccccc2)[C@@H](C)CN([C@@H](C)CO)C(=O)c2cc(NC(=O)CCCN(C)C)ccc2O1,/,/,/,-1.5,/,/
COc1ccc(/C=N/Nc2nnc(C)n2N)cc1OC,-1.2,76.1*,-1.1,-1.9,0.2,-7.9
COc1ccc2c(c1)C(C)=CC(C)(C)N2S(=O)(=O)c1ccc(NC(C)=O)cc1,30.0,72.9*,-0.6,0.3,3.6,40.5
O=C(C1CCCC1)N1CCCCN2[C@H](CO)[C@H](c3ccc(C#CC4CC4)cc3)[C@@H]2C1,/,/,/,-1.0,/,/
CC(=O)N(C)C[C@@H]1Oc2ncc(C#CC3(O)CCCC3)cc2C(=O)N([C@H](C)CO)C[C@@H]1C,/,/,/,1.3,/,/
C[C@@H]1CN([C@H](C)CO)S(=O)(=O)c2ccc(C3=CCCC3)cc2O[C@H]1CN(C)C(=O)c1ccccn1,/,/,/,0.7,/,/
COC(=O)Cc1[nH]n(-c2nc3ccccc3s2)c(=O)c1C(C)=Nc1ccc(C)cc1,3.6,92.4*,-0.4,-0.4,0.6,91.9*
CSc1ccc(CN(C)C(C)C(=O)Nc2ccc(F)c(F)c2F)cc1 (stereo not given),28.8,53.2*,i,0.7,-0.5,-0.5
O=S(=O)(N[C@@H]1CC[C@H](CCn2cc(Cc3ccccc3)nn2)O[C@H]1CO)c1ccccc1F,/,/,/,-0.4,/,/
O=C(CCN1CCCCC1)NCC[C@@H]1CC[C@H](NC(=O)C2CC2)[C@@H](CO)O1,/,/,/,-0.3,/,/
CCS(=O)(=O)Nc1ccc2c(c1)C(=O)N(C)C[C@@H](OC)[C@H](C)CN(Cc1nccs1)[C@@H](C)CO2,/,/,/,-1.0,/,/
Cc1ccc(NC(=O)CN(C)C(=O)C2COc3ccccc3O2)cc1 (stereo not given),-3.3,75.3*,i,1.0,-0.8,-8.7
CCOC(=O)c1ccc(CNC(=O)CCC(=O)O)cc1,-2.9,67.4*,i,/,-2.4,-2.1
CCN=C1NN=C(c2cc(C)n(Cc3ccco3)c2C)CS1,-7.3,83.4*,-0.4,1.5,0.4,72.2*
C[C@@H]1CCCCO[C@@H](CN(C)CC2CCCCC2)[C@H](C)CN([C@@H](C)CO)C(=O)c2cc(NS(=O)(=O)c3ccccc3)ccc2O1,/,/,/,-0.6,/,/
CC(C)NC(=O)CSc1nccc(-c2cccs2)n1,0.4,-3.5,-0.6,1.6,4.2,/
